# According to PubChem BioAssay (NCI):
# About 83,000 compounds went through this panel and 20% of them were active in at least one assay; those are over-represented in the sample as a whole.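 Each cell line was grown in a 96-well plate and treated with one concentration of compound for 48 hours. Values below 10 were considered active.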 Values without a mark were called inactive. Active and inactive are the calls of the source.
# Test system: HOP-62 NSCLC
# Experiment: NCI-60 one-dose screen, 48 h (100 = growth as untreated, 0 = no growth, -100 = all killed)
# Settings: 10 µM unless noted
# Experimental: Growth inhibition of the HOP-62 human Non-Small Cell Lung tumor cell line is measured as a screen for anti-cancer activity. Cells are grown in 96 well plates and exposed to the test compound for 48 hours. Compounds are tested at a single concentration, which is 10^-5 M for most compounds. The reported endpoint is percent growth (GI% or GIPRCNT), where numbers from 0 - 100% represent growth inhibition, and numbers from -100% - 0 represent cell death. For example, a value of 40 represents 60% growth inhibition. A value of 0 means no net growth occurred over the course of the experiment. A value of -40 indicates 40% of cells at the beginning of the experiment died by the end of the experiment. A value of -100 means all cells are dead at the end of the experiment.
# NCI-60 Human Tumor Cell Lines Screen was performed using the standard one-dose NCI protocol, which is described in more detail at https://dtp.cancer.gov/discovery_development/nci-60/default.htm.
# Compounds with GIPRCNT values below 10 were considered active. Activity score was based on GIPRCNT using the following formula: […]
# Score is 0 for GIPRCNT values of 100 or above, 50 for GIPRCNT values of 0, and 100 for GIPRCNT values of -100.
row,SMILES,growth
1,COc1ccc(C(=O)/C=C/c2ccc(OCc3ccccc3)c(OC)c2)cc1OC,31.4%
2,O=C(OC(OC(=O)c1cc(Cl)cc(Cl)c1)c1cccc2ccccc12)c1ccccc1 (stereo not given),99.5%
3,O=C(CN1CCOCC1)Nc1ccc2ncnc(Nc3ccc(Oc4cccc(F)c4)c(Cl)c3)c2c1,84.9%
4,COc1ccc(-c2nc(N/N=C/c3c[nH]c4ccccc34)nc(N3CCOCC3)c2C#N)cc1,105%
5,C#CC(=O)Nc1cccc2c1cc(C)n2-c1nc2c(c(NCc3ccccc3)n1)CCCC2,-46.8% (active)
6,CC1NC(=S)NC(=O)/C1=C/c1cc(=O)oc2c1ccc1ccccc12 (stereo not given),82.1%
7,COc1ccc(/C(C)=N/NC(=O)CSc2nc3ccccc3c(=O)n2Cc2ccc(S(N)(=O)=O)cc2)c(OC)c1,100%
8,COC(=O)C1NC(=S)N(c2ccc(Cl)cc2)C1/C=C/c1ccccc1 (stereo not given),103%
9,CCCCCCCCCCCC(=O)C(CCCCCCCCCC)C(=O)Nc1ccccc1 (stereo not given),96.8%
10,Cc1ccc(-c2csc(/N=C3\C(=O)Nc4ccccc43)n2)cc1,25.3%
11,C[C@@H]1CN(Cc2ccc(/C=C/c3n[nH]c4ccc5nc(-c6cn[nH]c6C(F)(F)F)c6c(c5c34)CCCC6)cc2)C[C@H](C)O1,36.7%
12,O=C1Nc2c(ccc(Cl)c2Cl)/C1=C/c1ccccn1,88.5%
13,CCCCCCOc1ccc(/C=N/Nc2cc(C)nc3ccc(Br)cc23)cc1,-65.4% (active)
14,CN(C)C(=O)c1cc2cnc(Nc3ccc(-c4csc5c(=O)cc(N6CCOCC6)oc45)cc3)nc2n1C1CCCC1,-30.4% (active)
15,CCCCCCCCOc1ccc(/C=N/Nc2cc(C)nc3ccc(Cl)cc23)cc1,-46.5% (active)
16,COc1ccccc1/C=C1\Oc2cc(OCCCN3CCCC3)ccc2C1=O,88.5%
17,COc1ccc2c(c1)OC13Oc4cc(OC)ccc4C=C1CCCC3=C2,41.4%
18,C=CCn1c(SCC(=O)Nc2ccc(C(=O)/C=C/c3cc(OC)c(OC)c(OC)c3)cc2)nnc1-c1cc(-c2ccc(S(C)(=O)=O)cc2)nc2ccccc12,111%
19,COc1ccc(Nc2nc(N)nc3c2CCc2occc2-3)cc1,98.4%
20,CNC(=O)NCC1OC(n2cnc3c(NC(=O)Nc4ccccc4)ncnc32)C(O[Si](C)(C)C(C)(C)C)C1O[Si](C)(C)C(C)(C)C (stereo not given),61.7%

row,SMILES,growth
1,CN1C2CCC1CN(c1cnc(C(=O)Nc3cc(F)cc4cccnc34)cn1)C2,88.6%
2,COc1ccc(/C=C/C(=O)c2ccc(Nc3ncnc4ccccc34)cc2)cc1OC,92.8%
3,COc1cc2nc(-c3ccc(C(F)(F)F)cc3)cc(OCCN3CCC(O)CC3)c2cc1OC,67.8%
4,Cc1c([N+](=O)[O-])cc(C(C)(C)C)cc1[N+](=O)[O-],76.2%
5,O=C(Nc1cccc(Cl)c1)c1cc(Cl)ccc1O,5.65% (active)
6,CS(=O)(=O)c1ccc(-c2cc(-c3nnc(SCC(=O)Nc4ccc(C(=O)/C=C/c5ccc(Cl)cc5)cc4)n3-c3ccccc3)c3ccccc3n2)cc1,95.1%
7,COc1cc(NCC(O)CN(CC(C)C)CC(C)C)c2nc(C)ccc2c1 (stereo not given),67.7%
8,CC(=O)Nc1ccc(S(=O)(=O)NC2CCCCC2)cc1,96.3%
9,CCN(CC)CCSCCCNc1c(C)cnc2cc(Cl)ccc12,85.2%
10,Cc1ccccc1C(c1ccccc1)c1ccccc1C,69.5%
11,Cn1c2c(Cl)c(Cl)ccc2c2cc(N)[nH]c(=O)c21,51.3%
12,CC(=O)NCCCS(=O)(=O)O,105%
13,O=C(Nc1nc2ccc(S(=O)(=O)Nc3ccc(C4(C(F)(F)F)CC4)cc3)cc2[nH]1)c1cnccn1,51.5%
14,O=C(c1ccccc1)N1N=C(c2ccc(-n3ccc(C(F)(F)F)n3)cc2)CC1c1ccc[nH]1 (stereo not given),105%
15,CC[N+](CC)(CCCC(C)[N+]1(Cc2ccccc2)C(C)=CC=C1C)Cc1ccccc1 (stereo not given),98.1%
16,COc1cc(NCC(C)(O)CN(CC(C)C)CC(C)C)c2nc(C)ccc2c1 (stereo not given),92.5%
17,C#Cc1cccc(NC(=O)Nc2ccc(NC(=O)CCl)cc2)c1,-6.94% [8.25 µM] (active)
18,Fc1ccc2nc3c(cc2c1)CSc1nnc(-c2ccc[nH]c2=S)n1N3,93.3%
19,COc1ccc2c(c1)OC1=C(C(=O)OC1)C2c1cc(OC)c(OC)c(OC)c1 (stereo not given),33.2%
20,C=C(C)[C@@H]1CC[C@]2(C=O)CC[C@]3(C)[C@H](CC[C@@H]4[C@@]5(C)CCCNC(C)(C)[C@@H]5CC[C@]43C)[C@@H]12,94.5%
